In the library only some 0.37% were active in any assay of this set; here they are far more common.
HRas wt GTP bind: changes GTP binding to wildtype human HRas; actives 0.14% (n = 190,000); GTP binding activity, % at 10 µM; GST-Ras wt beads, Bodipy-FL-GTP binding, flow cytometry; actives lie on both sides;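 active means GTP binding activity at least 20% away from the 100% baseline, either lowered as inhibitor or raised as activator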;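 further: 0% = unlabeled GTP competition control and 100% = no-compound control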
Target sequence (P01112 whole entry, looked up): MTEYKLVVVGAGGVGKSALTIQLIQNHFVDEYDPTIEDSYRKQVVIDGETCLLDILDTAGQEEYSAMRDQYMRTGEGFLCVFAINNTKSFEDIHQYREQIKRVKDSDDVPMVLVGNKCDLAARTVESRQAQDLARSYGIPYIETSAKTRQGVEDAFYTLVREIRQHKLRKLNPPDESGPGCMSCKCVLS
Rab7 wt modul: dog Rab7 wildtype GTP binding, inhibitors and activators; AID 758; GST-Rab7 beads, fluorescent GTP binding, flow cytometry; actives lie on both sides; untreated = 100%, excess cold GTP = 0%; GTP binding activity (percent of control), % at 10 µM; actives 0.055% (n = 190,000);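 active means fluorescent GTP binding to Rab7 beads changed by at least 20 points from the 100% baseline, either direction, mostly lower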;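 further: median green fluorescence of bound Bodipy-FL-GTP per Rab7 bead population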
Rac1 wt GTP bind: human Rac1 wildtype GTP binding, inhibitors and activators; P63000; GST-Rac1 beads, fluorescent GTP binding, flow cytometry; actives lie on both sides; 0 = cold GTP competed, 100 = untreated; GTP binding activity (% of control), % at 10 µM; actives 0.27% (n = 190,000);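 active means GTP binding activity at least 20 points away from the 100% control level, either lower or higher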
Rab2A wt mod: changes GTP binding to wildtype dog Rab2A, up or down. GST-Rab2 wt beads, Bodipy-GTP binding, flow cytometry. AID 760. P61105. GTP binding activity, % at 10 µM. actives 0.19% (n = 190,000);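 active means GTP binding activity at least 20 points away from 100%, either lowered or raised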;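 further: 0% = beads with excess unlabeled GTP and 100% = no-compound control corrected for plate trend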
Cdc42 wt GTP: modulators (inhibitors or activators) of GTP binding to human Cdc42 wildtype; P60953; GST-Cdc42 beads, Bodipy-GTP binding, flow cytometry; actives lie on both sides; percent activity (GTP binding), % at 10 µM; actives 0.2% (n = 190,000);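 active means percent activity GTP binding at least 20 points away from the 100% baseline, either down as inhibitor or up as activator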;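 further: median bead fluorescence of bound Bodipy-FL-GTP at 100 nM; 0% = excess unlabeled GTP control and 100% = no compound control; below 100% means less GTP binding so inhibitor and above means activator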
Target sequence (P60953 whole entry, looked up): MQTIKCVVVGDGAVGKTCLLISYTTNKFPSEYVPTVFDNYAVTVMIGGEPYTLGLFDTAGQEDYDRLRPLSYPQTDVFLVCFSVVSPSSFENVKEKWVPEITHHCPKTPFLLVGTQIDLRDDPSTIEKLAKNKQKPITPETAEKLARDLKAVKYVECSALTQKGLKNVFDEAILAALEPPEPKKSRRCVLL
Rac1 act GTP bind: human Rac1 activated mutant GTP binding change; GST-Rac1 activated beads, fluorescent GTP binding, flow cytometry; actives lie on both sides; 100% means binding = to untreated wells; percent activity (GTP binding), % at 10 µM; actives 0.11% (n = 190,000); AID 764;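 active means GTP binding at least 20 percentage points away from the 100% baseline, in either direction, so actives lie on both sides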
* = called active by the depositor; [ ] = another dose, or the depositor's remark.

SMILES | HRas wt GTP bind | Rab7 wt modul | Rac1 wt GTP bind | Rab2A wt mod | Cdc42 wt GTP | Rac1 act GTP bind
COc1ccc2c(C)cc3nncn3c2c1 | 81.0 | 88.0 | 79.0* | 89.0 | 89.0 | 87.0
O=C(O)C1C2C=CC(C2)C1C(=O)N1CCOCC1 (stereo unspecified) | 43.0* | 22.0* | 33.0* | 36.0* | 39.0* | 37.0*
COc1ccc(-c2nnc3sc(-c4ccco4)nn23)cc1OC | 101.0 | 101.0 | 98.0 | 99.0 | 101.0 | 96.0
CCCCNC(=O)C(=O)N/N=C/c1ccc(OCC(=O)Nc2cccc(OC)c2)c(OC)c1 | 100.0 | 94.0 | 102.0 | 96.0 | 104.0 | 98.0
CCOC(=O)c1c(CSc2ccccc2)n(C)c2cc(Br)c(OCC(O)CNC(CO)(CO)CO)cc12 (stereo unspecified) | 113.0 | 104.0 | 120.0*[activator] | 107.0 | 113.0 | 113.0
O=C(COC(=O)c1ccc2c(c1[N+](=O)[O-])C(=O)c1ccccc1C2=O)NC1CC1 | 76.0* | 91.0 | 70.0* | 73.0* | 73.0* | 83.0
Cn1c(NNC(=O)C(c2ccccc2)c2ccccc2)cc(=O)n(C)c1=O | 98.0 | 96.0 | 99.0 | 95.0 | 97.0 | 98.0
N#Cc1c2nc3ccccc3nc2n2cc(NC(=O)c3ccc(F)cc3)ccc12 | 81.0 | 89.0 | 79.0* | 77.0* | 91.0 | 88.0
COc1ccc(CC2(CO)CCN(S(=O)(=O)c3c(C)nn(C)c3Cl)CC2)cc1 | 96.0 | 96.0 | 99.0 | 96.0 | 98.0 | 95.0
O=C(Nc1cccc(-c2nnc(-c3ccco3)o2)c1)c1ccccc1 | 84.0 | 89.0 | 76.0* | 85.0 | 83.0 | 90.0
Cc1cccc(C2(c3cccc(C)c3)CC2C(=O)Nc2ccc([N+](=O)[O-])cc2O)c1 (stereo unspecified) | 100.0 | 99.0 | 104.0 | 95.0 | 99.0 | 97.0
CN=C(Nc1cccc(OC)c1)SC1CC(=O)N(c2ccc(C(=O)O)cc2)C1=O (stereo unspecified) | 100.0 | 102.0 | 101.0 | 97.0 | 98.0 | 99.0
O=C1/C(=C\c2ccc(-c3ccccc3Cl)o2)SC(=S)N1CC1CCCO1 (stereo unspecified) | 55.0* | 68.0* | 59.0* | 62.0* | 63.0* | 59.0*
O=C1COc2ccc(C(=O)COC(=O)CNC(=O)C3CCCCC3)cc2N1 | 99.0 | 99.0 | 96.0 | 99.0 | 96.0 | 94.0
COCc1cc(C)nc(N/N=C/c2ccc(-c3ccc(C(=O)O)c(Cl)c3)o2)c1C#N | 78.0* | 97.0 | 67.0* | 77.0* | 73.0* | 86.0
COc1cccc(NC(=O)NCCCN2CCN(c3ccc(F)cc3)CC2)c1 | 98.0 | 76.0* | 99.0 | 98.0 | 100.0 | 100.0
CN(CC(=O)O)S(=O)(=O)c1ccc2c(c1)NC(=O)CC(=O)N2 | 96.0 | 104.0 | 98.0 | 95.0 | 94.0 | 95.0
CNS(=O)(=O)c1cccc(C(=O)OCC(=O)Nc2ccc(OC)cc2[N+](=O)[O-])c1 | 97.0 | 94.0 | 96.0 | 95.0 | 97.0 | 97.0
COc1cccc(C2CC(c3ccccc3)Nc3ncnn32)c1 (stereo unspecified) | 103.0 | 98.0 | 123.0*[activator] | 106.0 | 113.0 | 102.0
COc1cccc(/C=N/NC(=O)C(C)Sc2ccccc2)c1 (stereo unspecified) | 97.0 | 99.0 | 97.0 | 94.0 | 94.0 | 94.0
COc1cccc2c(SCC(=O)N/N=C/c3ccccc3)cc(C)nc12 | 94.0 | 99.0 | 96.0 | 97.0 | 99.0 | 95.0
COc1ccc(C(=O)N/C(=C\c2cccc([N+](=O)[O-])c2)C(=O)Nc2cccc(C(=O)O)c2)cc1 | 69.0* | 92.0 | 64.0* | 60.0* | 62.0* | 82.0
Cc1cc(F)ccc1NCC(=O)Nc1ccccc1Br | 100.0 | 102.0 | 104.0 | 101.0 | 102.0 | 97.0
Cc1cc(C)n(C(=O)CNC(=O)c2ccc3c(c2)OCCO3)n1 | 38.0* | 20.0* | 29.0* | 32.0* | 34.0* | 33.0*
CC(C)(C)CC(=O)NC(=S)NCc1ccco1 | 103.0 | 108.0 | 125.0*[activator] | 103.0 | 103.0 | 100.0
COc1ccc2nc(C)cc(SCC(=O)N/N=C/c3ccc(O)c(O)c3)c2c1 | 72.0* | 91.0 | 79.0* | 68.0* | 69.0* | 82.0

Bioassay records deposited in PubChem by NMMLSC.
